An excerpt weighted towards active compounds, which were near 2.8% of everything screened.
LMP1 NFkB inh = reduces LMP1-driven NF-kappaB luciferase signal; inhibition, % at 12.5 µM; AID 504558; actives 0.69% (n = 350,000); LMP1-induced NF-kappaB luciferase reporter cells, luminescence; in the data active = inhibition above about 41%; inconclusive = no clear call, values can overlap the other calls
PAX8 reporter = PAX8 transcriptional activity inhibition; inhibition, % at 12.6 µM; RMG-I TPO-luciferase reporter, SteadyGlo, 24 h; actives 1.2% (n = 360,000);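 active = mean replicate inhibition at least 60% with every replicate also reaching 60%; inconclusive = only one of the two criteria is met; inactive = mean below 60% and not all replicates reaching 60%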;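 also: luciferase light reporting Pax8 driven TPO promoter activity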
N-glyco inh = N-linked glycosylation inhibition; D54 ERlucT glycosylation luciferase reporter, 24 h; percent of 100 nM tunicamycin response; reporter increase, % at 12.5 µM; actives 0.23% (n = 360,000); AID 588692;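 active = mean luciferase reporter signal, scaled so untreated is 0 and the glycosylation-blocking control 100, at or above a set limit in every replicate; inconclusive = mean reaches the limit but not every replicate does; inactive = mean below the limit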;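 also: luciferase carries N-glycosylation sites so blocking glycosylation raises the light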
Shn3 3UTR inh = inhibitors of Schnurri-3 3'UTR reporter in osteoblasts. inhibition, % at 12.5 µM. Clone20 osteoblast Shn3 3'UTR firefly luciferase, 24 h. AID 588674. actives 0.52% (n = 360,000);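 active = mean inhibition of at least 75% with every replicate also reaching 75%; inconclusive = mean inhibition at least 75% but some replicate below; inactive = mean inhibition below 75%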
NSD2 HMT inh = inhibitors of human histone methyltransferase NSD2. NSD2 peptide methylation, AlphaScreen, 120 min. actives 0.54% (n = 310,000). O96028. AID 743445. inhibition, % at 12.5 µM; in the data active = inhibition above about 50%
Target sequence (O96028 whole entry, looked up): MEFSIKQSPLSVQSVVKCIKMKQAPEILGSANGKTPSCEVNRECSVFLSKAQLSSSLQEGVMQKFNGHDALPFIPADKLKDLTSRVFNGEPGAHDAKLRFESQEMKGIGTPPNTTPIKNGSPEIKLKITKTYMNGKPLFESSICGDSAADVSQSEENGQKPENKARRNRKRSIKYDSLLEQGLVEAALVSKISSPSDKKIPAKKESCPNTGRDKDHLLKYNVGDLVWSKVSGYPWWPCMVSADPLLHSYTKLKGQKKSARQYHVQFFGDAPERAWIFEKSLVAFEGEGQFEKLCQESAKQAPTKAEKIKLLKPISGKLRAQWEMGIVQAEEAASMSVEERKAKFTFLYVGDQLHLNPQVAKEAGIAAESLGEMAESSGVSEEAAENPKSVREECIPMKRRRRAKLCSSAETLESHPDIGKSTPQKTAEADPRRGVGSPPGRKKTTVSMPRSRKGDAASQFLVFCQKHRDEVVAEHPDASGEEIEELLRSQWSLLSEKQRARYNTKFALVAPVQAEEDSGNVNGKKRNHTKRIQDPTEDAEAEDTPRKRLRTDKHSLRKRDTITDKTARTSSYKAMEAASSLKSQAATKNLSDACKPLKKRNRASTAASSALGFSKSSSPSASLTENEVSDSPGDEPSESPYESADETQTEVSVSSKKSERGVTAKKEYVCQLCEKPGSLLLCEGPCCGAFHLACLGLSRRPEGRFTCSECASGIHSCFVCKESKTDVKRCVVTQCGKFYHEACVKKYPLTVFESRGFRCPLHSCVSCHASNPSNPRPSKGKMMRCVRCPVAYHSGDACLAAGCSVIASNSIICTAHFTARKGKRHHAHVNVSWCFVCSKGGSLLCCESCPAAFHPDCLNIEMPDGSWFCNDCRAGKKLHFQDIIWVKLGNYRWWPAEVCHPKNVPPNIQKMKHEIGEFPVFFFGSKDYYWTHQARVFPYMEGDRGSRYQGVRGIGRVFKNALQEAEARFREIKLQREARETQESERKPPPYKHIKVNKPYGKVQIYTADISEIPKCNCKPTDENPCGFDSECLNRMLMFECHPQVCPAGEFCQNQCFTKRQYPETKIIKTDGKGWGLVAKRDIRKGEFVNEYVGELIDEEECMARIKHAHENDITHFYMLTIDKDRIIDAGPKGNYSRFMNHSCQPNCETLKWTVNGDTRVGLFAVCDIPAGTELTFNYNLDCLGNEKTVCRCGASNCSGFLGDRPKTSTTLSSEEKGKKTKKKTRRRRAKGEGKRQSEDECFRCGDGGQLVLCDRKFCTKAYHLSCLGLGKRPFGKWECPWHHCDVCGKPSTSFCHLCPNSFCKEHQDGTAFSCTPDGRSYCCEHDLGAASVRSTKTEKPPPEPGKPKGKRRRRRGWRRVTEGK
HIV Env fusion = blocks HIV Env-driven cell-cell fusion; HeLa-JRFL Env/CEM21 cell fusion, luciferase; inhibition, % at 12.3 µM; actives 1.1% (n = 360,000);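 active = mean replicate inhibition score of at least 50 and every replicate individually at or above 50; inconclusive = only one of the two criteria met; inactive = mean below 50 and not all replicates reaching 50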
A number is an active result; [ ] = another dose, or the depositor's remark.

`COc1ccccc1-c1cc(C(F)(F)F)nc(S(=O)(=O)CCCC(=O)O)n1` gave LMP1 NFkB inh inactive, N-glyco inh inactive, Shn3 3UTR inh inactive, NSD2 HMT inh inactive and HIV Env fusion inactive.
Screening C[C@H]1CN([C@@H](C)CO)C(=O)Cc2cc(NC(=O)c3ccncc3)ccc2O[C@@H]1CN(C)C(=O)Nc1cccc2ccccc12 returned PAX8 reporter inactive and HIV Env fusion inactive.
Screening O=C1c2ccccc2C(=O)N1CC(O)COCc1ccccc1 (stereo not drawn) returned LMP1 NFkB inh inactive, N-glyco inh inactive, Shn3 3UTR inh inactive and HIV Env fusion inactive.
Screening O=C1NCCOC(=O)[C@@H](Cc2ccc(F)cc2)CC/C=C/C[C@@H]1CC(=O)N(CCO)Cc1ccccc1 returned LMP1 NFkB inh inactive, PAX8 reporter inactive, N-glyco inh inactive, Shn3 3UTR inh 90.9 and HIV Env fusion inactive.
Screening COc1ccc(S(=O)(=O)N(C)C[C@@H]2Oc3ccc(NC(=O)C4CCCCC4)cc3CC(=O)N([C@@H](C)CO)C[C@@H]2C)cc1 returned PAX8 reporter inactive and HIV Env fusion 66[16.7 µM].
C[C@H](c1ccccc1)N1C[C@@H](COCc2ccccc2)Oc2cccc(N3CCCCC3)c2S1(=O)=O was read as PAX8 reporter inactive and HIV Env fusion 58.6.
`COc1ccc(/C=C/C(=O)c2ccc(OC)cc2OC)cc1` gave LMP1 NFkB inh inactive, N-glyco inh inactive and Shn3 3UTR inh inactive.
For C[C@@H]1CN([C@H](C)CO)S(=O)(=O)c2ccc(C#Cc3ccccc3)cc2O[C@H]1CN(C)C(=O)C1CC1 the results were HIV Env fusion 58[16.7 µM].
`CN1CCN(C(=O)C2=C[C@H](C3CC3)C[C@H](OCCCCO)O2)CC1` gave PAX8 reporter inactive and HIV Env fusion inactive.
C[C@H](CO)N1C[C@H](C)[C@@H](CN(C)S(=O)(=O)c2ccccc2)Oc2ccc(N(C)C)cc2CC1=O was read as PAX8 reporter inactive and HIV Env fusion inactive.
Screening O=C(C[C@H]1C[C@H]2c3cc(NC(=O)CC4CC4)ccc3O[C@H]2[C@@H](CO)O1)NCc1cc(F)ccc1F returned PAX8 reporter inactive and HIV Env fusion inactive.
For O=C(CCN1CCCCC1)N[C@H]1CC[C@H](CCNS(=O)(=O)c2ccccc2)O[C@@H]1CO the results were PAX8 reporter inactive and HIV Env fusion inactive.
Screening Cc1ccc(O)c(NC(=O)Cc2cccc3ccccc23)c1 returned NSD2 HMT inh inactive.
Cc1noc(C)c1COC(=O)[C@@H](NC(=O)c1ccccc1)C(C)C was read as LMP1 NFkB inh inactive, PAX8 reporter 69, N-glyco inh inactive, Shn3 3UTR inh inconclusive, NSD2 HMT inh inactive and HIV Env fusion inactive.
CCCn1c(C)cc(C(=O)COC(=O)c2ccc[nH]c2=O)c1C was read as LMP1 NFkB inh 48, PAX8 reporter inactive, N-glyco inh inactive, Shn3 3UTR inh inactive, NSD2 HMT inh inactive and HIV Env fusion inactive.
For COc1ccc(CNC(=O)c2c(O)c3cc(OC)c(OC)cc3[nH]c2=O)cc1OC the results were LMP1 NFkB inh inactive, PAX8 reporter inactive, N-glyco inh inactive, Shn3 3UTR inh inactive, NSD2 HMT inh inactive and HIV Env fusion inactive.
C#CCn1c(S(=O)(=O)Cc2ccc(F)cc2)nc(-c2ccccc2)c1-c1ccccc1 was read as LMP1 NFkB inh 43, N-glyco inh inactive, Shn3 3UTR inh inactive, NSD2 HMT inh inactive and HIV Env fusion 66.
`Cc1onc(-c2c(Cl)cccc2Cl)c1C(=O)NC1C(=O)N2C1SC(C)(C)C2C(=O)O` (stereo not drawn) gave LMP1 NFkB inh inactive, PAX8 reporter inactive, N-glyco inh inactive, Shn3 3UTR inh inactive and HIV Env fusion inactive.
Screening COCc1cn(CC[C@@H]2CC[C@@H](NC(=O)Cc3cccnc3)[C@H](CO)O2)nn1 returned PAX8 reporter inactive and HIV Env fusion inactive.
Screening C[C@@H]1CN([C@@H](C)CO)C(=O)c2cccc(NS(=O)(=O)c3ccc(F)cc3)c2O[C@@H]1CN(C)Cc1ccc(C(F)(F)F)cc1 returned PAX8 reporter inactive and HIV Env fusion 58[16.7 µM].
O=C(c1c(F)c(F)c(F)c(F)c1F)N1CCN(c2cccc(C(F)(F)F)c2)CC1 was read as LMP1 NFkB inh inactive, PAX8 reporter 67, N-glyco inh inactive, Shn3 3UTR inh inactive and HIV Env fusion inactive.
COc1cc(/C=N/NC(=O)c2ccc(-n3cccc3)cc2)ccc1O was read as LMP1 NFkB inh inactive, PAX8 reporter 72.1, N-glyco inh inactive, Shn3 3UTR inh inactive, NSD2 HMT inh inactive and HIV Env fusion inactive.
`C[C@@H]1CN([C@H](C)CO)C(=O)c2cccc(NC(=O)c3cnccn3)c2O[C@@H]1CN(C)C(=O)Nc1ccc(F)cc1` gave PAX8 reporter inactive and HIV Env fusion inactive.
`CC(C)NC(=O)Nc1ccc2c(c1)C(=O)N([C@@H](C)CO)C[C@H](C)[C@@H](CN(C)S(=O)(=O)c1cccs1)OCCCC[C@@H](C)O2` gave PAX8 reporter inactive and HIV Env fusion inactive.
`COc1ccc(NC(=S)/N=C(\N)Nc2nc(C)c3ccc(C)cc3n2)cc1` gave LMP1 NFkB inh inactive, PAX8 reporter inactive, N-glyco inh inactive, Shn3 3UTR inh inactive, NSD2 HMT inh inactive and HIV Env fusion inactive.
Screening O=C(Nc1nc(-c2cccs2)cs1)c1ccco1 returned LMP1 NFkB inh inactive, PAX8 reporter inactive, N-glyco inh inactive, Shn3 3UTR inh inactive, NSD2 HMT inh inactive and HIV Env fusion inactive.
COc1ccc2c3c([nH]c2c1)[C@H](CO)N(C(C)=O)CC31CCN(C(=O)Nc2ccccc2F)CC1 was read as HIV Env fusion inactive.
Screening CS(=O)(=O)c1ccc(C(=O)OCC(=O)N2CCOCC2)cc1[N+](=O)[O-] returned PAX8 reporter inactive, N-glyco inh inactive, Shn3 3UTR inh 95 and HIV Env fusion inactive.
O=C(NC1CCCC1)c1noc2c1CCCCC2 was read as LMP1 NFkB inh 41.8, N-glyco inh inactive, Shn3 3UTR inh inactive, NSD2 HMT inh inactive and HIV Env fusion inactive.
`C[C@@H]1CN([C@H](C)CO)C(=O)c2cccc(NS(=O)(=O)c3cn(C)cn3)c2O[C@H]1CN(C)C(=O)Nc1ccc(F)cc1` gave PAX8 reporter inactive and HIV Env fusion 73[16.7 µM].
Screening Cc1ccc(S(=O)(=O)Nc2cccc3c2O[C@@H](CN(C)C(=O)Nc2ccccc2)[C@H](C)CN([C@H](C)CO)C3=O)cc1 returned PAX8 reporter inactive and HIV Env fusion inactive.
C/C(=N\Nc1ncnc2sc(C)c(C)c12)c1ccccn1 was read as LMP1 NFkB inh 84, PAX8 reporter inactive, N-glyco inh inactive, Shn3 3UTR inh 89, NSD2 HMT inh inactive and HIV Env fusion inactive.
Screening C[C@@H]1CN([C@H](C)CO)C(=O)c2cc(NS(=O)(=O)c3ccc(F)cc3)ccc2O[C@H]1CN(C)Cc1ccc(C(F)(F)F)cc1 returned PAX8 reporter inactive and HIV Env fusion 72[16.7 µM].
For COc1ccc(NS(=O)(=O)c2ccc(N3CCCC3)c(NC(=S)Nc3ccc(SC(F)F)cc3)c2)cc1 the results were LMP1 NFkB inh inactive, PAX8 reporter 101.4, N-glyco inh inactive, Shn3 3UTR inh inactive and NSD2 HMT inh inactive.

High-throughput results deposited in PubChem by Broad Institute.
